Screens as filed in PubChem.
Mtb RmlCD inh – M. tuberculosis RmlC/RmlD coupled enzyme inhibitors, primary screen, biochemical, compound mixtures, 384-well, from 1536-well plates | RmlC+RmlD coupled enzyme assay, percent inhibition; primary screen in compound mixtures | AID 1533, 2009 | 160,000 compounds, 0.03% hits | dTDP-4-dehydrorhamnose reductase (Mycobacterium tuberculosis (strain ATCC 25618 / H37Rv)) … | inhibition, % at 3.6 µM; in the data active means inhibition mostly above about 34%, no sharp cut-off
Target sequence (P9WH09 whole entry, looked up): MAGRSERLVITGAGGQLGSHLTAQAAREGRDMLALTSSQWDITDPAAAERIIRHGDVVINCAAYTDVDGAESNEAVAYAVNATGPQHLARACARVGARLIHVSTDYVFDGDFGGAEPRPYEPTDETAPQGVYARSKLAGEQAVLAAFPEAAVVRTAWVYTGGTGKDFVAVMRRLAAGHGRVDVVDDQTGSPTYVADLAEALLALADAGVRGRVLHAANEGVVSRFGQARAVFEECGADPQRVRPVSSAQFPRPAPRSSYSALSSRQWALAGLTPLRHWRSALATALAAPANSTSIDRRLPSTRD
Target sequence (P9WH11 whole entry, looked up): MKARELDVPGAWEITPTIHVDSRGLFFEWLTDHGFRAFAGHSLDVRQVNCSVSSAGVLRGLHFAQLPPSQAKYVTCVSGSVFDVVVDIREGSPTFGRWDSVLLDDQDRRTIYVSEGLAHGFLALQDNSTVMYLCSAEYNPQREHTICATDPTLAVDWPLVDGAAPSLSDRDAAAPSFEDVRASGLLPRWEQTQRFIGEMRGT
RecA splice inh – Mtb RecA intein splicing inhibitors, primary screen, biochemical, fluorescence, HTS; Protein RecA (Mycobacterium tuberculosis (strain ATCC 25618 / H37Rv)), P9WHJ3; cell-free RecA intein splicing; inhibition, % (concentration not given with the values); 290,000 compounds, 0.75% hits; AID 2221, 2009; in the data active means inhibition above about 30%;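 further: 0% = vehicle wells and 100% = reference inhibitor control wells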
GFP chromophore – counter-screen: blocks GFP chromophore formation, dose response, counter-screen, biochemical, fluorescence, homogeneous | shares compounds with RecA splice inh | cell-free GFP chromophore formation | EC50, µM | 2,100 compounds, 83% hits; call rule not given here
* hit, by the source's call; nt = no result shown. Rows were chosen to be rich in hits. Some 0.77% of all compounds tested hit in one or more screens of this group.

SMILES | Mtb RmlCD inh | RecA splice inh | GFP chromophore
c1ccc(Nc2nc(NCc3ccco3)c3ccccc3n2)cc1 | -2.0 | 37.6* | 26.4*
Cc1ccc(Sc2oc(/C=N/n3cnnc3)cc2Br)cc1 | nt | 62.0* | 35.2*
CC1=CC(C)(C)N2C(=O)C(=Nc3ccc(O)cc3)c3cccc1c32 | -2.9 | 39.1* | >38
CCOC(=O)c1cc(C#N)c(N2CCNCC2)nc1C(F)(F)F | 5.0 | nt | nt
Cc1c(Cl)cccc1-n1ccnc1SCC(=O)O | nt | -0.7 | nt
COc1ccc(-c2nc3ccccc3nc2-c2ccc(OC)c(OC)c2)cc1OC | nt | 0.2 | nt
Cc1cc2c(NC(=O)Nc3ccc(F)cc3)cccc2nn1 | 2.7 | 0.8 | nt
Cc1ccc(C2=NC3(CCCCCC3)NC2=S)cc1 | -5.4 | 0.0 | nt
C/C(=N\NC(=O)c1ccccc1)c1cc2cc([N+](=O)[O-])ccc2oc1=O | 6.4 | nt | nt
COc1ccc(N/C=C2\CCOC2=O)cc1 | -5.3 | -1.7 | nt
O=C(CSc1nc2c(c(=O)n1-c1ccc(Br)cc1)SCC2)Nc1nccs1 | -4.5 | 0.6 | nt
CCOC(=O)Cn1nc(-c2ccccc2)nc1-c1ccccc1 | 52.3 | 0.8 | nt
CC1C=CCC2C(=O)N(c3ccc(OC(=O)c4ccco4)cc3)C(=O)C12 (stereo not given) | -2.5 | 7.2 | nt
Cc1ccccc1-n1ncc2c([N+](=O)[O-])cc([N+](=O)[O-])cc21 | nt | 85.2* | 5.79*
Cc1ccc(C)c(N2N=C(C(=O)O)CCC2=O)c1 | nt | -2.2 | nt
CCN(CC)S(=O)(=O)c1ccc(C(=O)OCC(=O)c2ccc3c(c2)NC(=O)CO3)cc1 | nt | -1.2 | nt
CCOC(=O)C1=C(C)NC(=O)NC1c1ccoc1 (stereo not given) | -13.2 | 2.0 | nt
O=c1oc(-c2cccnc2)nc2ccccc12 | 1.1 | 0.6 | nt
Cc1oc2c(c1C(=O)N1CCC(C)CC1)C(=O)c1ccccc1C2=O | nt | 78.7* | 8.49*
NNc1n[nH]c(=S)n1N | 4.0 | 78.2* | >38
Cc1cccn2c(=O)c(C=Nc3ccc(Cl)cc3)c(NCCO)nc12 | -2.3 | -6.7 | nt
COc1cc(/C=C2/C(=N)N3C(=NC2=O)SN=C3S(C)(=O)=O)ccc1OS(=O)(=O)c1ccccc1 | nt | 6.8 | nt
CC(C)Nc1nc(Cl)nc(N(C#N)CN2C(=O)c3ccccc3C2=O)n1 | -9.7 | 2.2 | nt
COc1ccc(CCNC(=O)CSc2nnc(CNC(=O)c3ccco3)o2)cc1OC | 8.0 | 1.5 | nt
CN1/C(=C\C(=O)c2cccnc2)C(C)(C)c2ccccc21 | nt | -10.4 | nt
SMILES | Mtb RmlCD inh | RecA splice inh | GFP chromophore
CCN1C(=O)c2ccccc2Sc2ccc(C(=O)NCCCN3CCCCC3)cc21 | nt | 10.1 | nt
CC(=O)N1CCc2ccc(S(=O)(=O)N3CCc4ccccc43)cc21 | -6.1 | -1.0 | nt
O=C(CCl)N(c1ccccc1)c1c[nH]c2ccccc12 | nt | 82.4* | 8.33*
COc1ccccc1NC(=O)c1cc(Cl)ccc1NC(=O)c1ccco1 | -0.9 | -1.8 | nt
Cc1cccc(N(CC(=O)Nc2cccnc2)S(C)(=O)=O)c1 | -6.0 | 0.6 | nt
Cc1sc(NC(=O)CSC2=NCCS2)nc1-c1ccccc1 | 0.9 | 44.5* | >38
C/C(=N\NC(=O)c1ccncc1)c1cc2ccccc2oc1=O | -9.8 | 93.3* | 15*
S=C(NC1CCCCC1)N1CCOCC1 | 7.2 | -1.8 | nt
COc1cc(N=C2C(=O)N3c4c(cccc42)C(C)=CC3(C)C)cc(OC)c1 | nt | 19.6 | nt
COCCCN1CC(=O)N2C(c3cccc(OC)c3OC)c3[nH]c4ccccc4c3C[C@H]2C1=O (stereo not given in full) | nt | 4.6 | nt
CCC(=O)OCCNc1cc(Sc2nc3ccccc3[nH]2)c2nonc2c1[N+](=O)[O-] | 2.9 | nt | nt
COC(=O)c1cn(NC(=O)Cc2ccccc2Br)c(=O)c2ccccc12 | 1.3 | -1.2 | nt
CC(=O)NCCn1c(SCc2ccc(C)cc2C)nc2ccccc2c1=O | -13.0 | 5.7 | nt
CCOC(=O)c1cnc(-n2[nH]c(C)c(Cc3ccccc3)c2=O)[nH]c1=O | -3.2 | 33.0* | 33.6*
CC(C)Oc1cccc(C(=O)C2CCCN(C(=O)c3cc(C(F)(F)F)[nH]n3)C2)c1 (stereo not given) | nt | -1.0 | nt
Cc1ccc(C)c(C(=O)COC(=O)c2cccc(N3C(=O)c4c(C)nc5ccccc5c4C3=O)c2)c1 | 22.1 | 1.4 | nt
CC(=O)n1cc(N(C(=O)CCl)c2ccc([N+](=O)[O-])cc2)c2ccccc21 | -2.0 | 90.3* | 2.28*
CC(C)(C)C(=O)OCc1nc(-c2ccc(F)cc2)cs1 | -4.6 | 1.4 | nt
COCCn1c(=O)c2c(nc3n2CCCN3CCc2ccc(OC)c(OC)c2)n(C)c1=O | nt | -3.0 | nt
COc1ccc(N(C(=O)c2ccco2)C(C(=O)NC2CCCCC2)c2cccs2)cc1OC (stereo not given) | nt | 2.7 | nt
CN1/C(=C/C(=O)c2nc(S(C)(=O)=O)ncc2Cl)C(C)(C)c2ccccc21 | nt | 77.1* | 6.26*
Cc1nn(Cc2ccccc2)c2c1C(c1cccnc1)C(C#N)=C(N)O2 (stereo not given) | nt | 72.7* | 12.8*
Cn1cnc([N+](=O)[O-])c1S(=O)(=O)c1cccc(Cl)c1 | 2.2 | 60.6* | 26.9*
O=C(CSc1nnc(-c2ccccc2O)o1)Oc1ccc(Br)cc1 | nt | 3.3 | nt
Cc1ccc(S(=O)(=O)N2CCN(Cc3ccccc3)CC2)cc1 | nt | 4.1 | nt
SMILES | Mtb RmlCD inh | RecA splice inh | GFP chromophore
Cc1c(NP(=O)(c2ccc(Br)cc2)c2ccc(Br)cc2)c(=O)n(-c2ccccc2)n1C | -1.5 | 1.0 | nt
Nc1c(-c2ccccc2)c(CSc2nc3ccccc3[nH]2)nn1-c1cccc(Cl)c1 | -4.6 | 36.6* | 11.4*
COCCN(C(=O)c1ccccc1)c1nnc(-c2cccnc2)s1 | 36.3 | -0.5 | nt
Cc1ccc(C(=O)c2c(C)oc3c2C(=O)C(=O)c2ccccc2-3)cc1 | nt | -1.0 | nt
CCC1=Nc2cc(C(=O)NCCN3CCCC3)ccc2Sc2ccccc21 | nt | 37.5* | >38
COc1ccc2cc(S(=O)(=O)NC3CC(C)(C)NC(C)(C)C3)ccc2c1 | nt | -1.9 | nt
CCC1CCCCN1S(=O)(=O)c1ccc2c(c1)CCN2C(=O)C1CCC1 (stereo not given) | 8.1 | 7.7 | nt
CCOC(=O)C1=C(c2ccccc2)NC(N)=NC1c1ccc(OCc2ccc(C(=O)OC)cc2)cc1 (stereo not given) | 14.3 | 46.1* | 26.3*
O=[N+]([O-])c1c(NCCO)cc(N2CCCCCC2)c2nonc12 | nt | 5.3 | nt
CCOC(=O)C1=C(C)Nc2ncnn2C1c1cccnc1 (stereo not given) | nt | 1.0 | nt
O=C(NCc1cccnc1)c1cn(-c2ccccc2)nc1-c1ccccc1 | -1.8 | 0.0 | nt
O=C(O)c1ccc2c(c1Nc1ccccc1)C(=O)c1ccccc1C2=O | 10.2 | 11.0 | nt
COc1ccc(Cc2nccc3cc(OC)c(OC)cc23)cc1OC | nt | 92.9* | 7.3*
CC(C)(C)OC(=O)NCCc1nnc(S(=O)(=O)Cc2ccc(Cl)cc2Cl)o1 | nt | 85.2* | >38
